From PubChem BioAssay (NCI)
The panel holds about 79,000 compounds, 15% with a hit somewhere; the sample as a whole holds those more often. Activity calls are given as the source filed them. Rule as the data show it: active = growth inhibition above about 70%; inactive = the rest.

Key:
[1] = NCI Yeast Anticancer Drug Screen. Data for the rad50 strain (AID 155);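 also: 0% = growth of vehicle-only cultures of the same strain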; conditions: S. cerevisiae rad50 strain growth inhibition, stronger effect = higher value
How it was run: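 DNA repair mutant yeast, compound exposure, growth read-out; inhibition is taken relative to vehicle.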

[2] = NCI Yeast Anticancer Drug Screen. Data for the mec2-1 strain (AID 157); conditions: S. cerevisiae mec2-1 strain, stronger effect = higher value
How it was run: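 Growth inhibition is read against vehicle-treated controls after compound exposure of the mec2-1 yeast strain, which is defective in DNA damage repair or cell cycle control.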

[3] = NCI Yeast Anticancer Drug Screen. Data for the sgs1 mgt1 strain (AID 161);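 also: 0% = growth of cultures given vehicle only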; conditions: S. cerevisiae sgs1 mgt1 strain, stronger effect = higher value
How it was run: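 Growth of a repair-deficient yeast mutant was monitored after compound treatment and expressed as inhibition relative to vehicle-treated cultures.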

[4] = NCI Yeast Anticancer Drug Screen. Data for the cln2 rad14 strain (AID 165);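 also: 0% = growth equal to vehicle treated cultures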; conditions: S. cerevisiae cln2 rad14 strain, stronger effect = higher value
How it was run: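 Growth inhibition, relative to vehicle-treated controls, is the read-out. The test organism is a yeast strain with defined genetic alterations, cln2 rad14.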

[5] = NCI Yeast Anticancer Drug Screen. Data for the bub3 strain (AID 167); conditions: S. cerevisiae bub3 mutant strain, stronger effect = higher value
How it was run: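 In this screen, a yeast mutant lacking normal mitotic checkpoint function is challenged with compound. Relative growth versus vehicle gives the inhibition value.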

[6] = NCI Yeast Anticancer Drug Screen. Data for the mlh1 rad18 strain (AID 175); conditions: S. cerevisiae mlh1 rad18 strain growth inhibition, stronger effect = higher value
How it was run: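 Cells of a genetically altered yeast strain, deficient in DNA damage repair, were treated with compound. Their growth was then compared with that of vehicle-treated cultures to give inhibition.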

[7] = at 5.0 µM (retest, dose inferred, filed as 0.5)
[8] = at 50.0 µM (retest, dose inferred, filed as 5.0)

Measured: growth inhibition

Nc1cc2c(nc3c4ccccc4c(N)cc3[n+]2-c2cccc3ccccc23)c2ccccc12 (tested in a mixture with another compound)
active: [1]; [7] 95% | [1]; [8] 92% | [1]; at 50.0 µM 89.4% | [2]; [8] 92% | [2]; at 50.0 µM 90.2% | [3]; [8] 94% | [3]; at 50.0 µM 89.2% | [4]; [8] 89% | [4]; at 50.0 µM 84.5% | [5]; [8] 91% | [5]; at 50.0 µM 84.8% | [6]; [7] 79% | [6]; [8] 91% | [6]; at 50.0 µM 89.8%
inactive: [2]; [7] 62% | [3]; [7] 59% | [4]; [7] 31% | [5]; [7] 61%

CCCC#CC(O)(C(=O)OC1CCN(C)CC1)C1CCCCC1 (configuration not stated)
inactive: [1]; [7] 34% | [1]; [8] 55% | [1]; at 50.0 µM 63.5% | [2]; [7] 36% | [2]; [8] 53% | [2]; at 50.0 µM 45.1% | [3]; [7] 12% | [3]; [8] 69% | [3]; at 50.0 µM 65.9% | [4]; [7] 41% | [4]; [8] 55% | [4]; at 50.0 µM 53.5% | [5]; [7] 23% | [5]; [8] 56% | [5]; at 50.0 µM 58% | [6]; [7] 46% | [6]; at 50.0 µM 53.5%
active: [6]; [8] 79%

COc1ccc(C2c3cc4c(cc3OC(C)(O)C2C)OCO4)cc1 (configuration not stated)
active: [1]; [8] 94% | [1]; at 50.0 µM 98.8% | [2]; [8] 94% | [2]; at 50.0 µM 95.4% | [3]; [8] 92% | [3]; at 50.0 µM 92% | [4]; [8] 84% | [4]; at 50.0 µM 97.5% | [5]; [8] 96% | [5]; at 50.0 µM 98.3% | [6]; [8] 93% | [6]; at 50.0 µM 98.5%
inactive: [1]; [7] 5% | [2]; [7] 8% | [3]; [7] 8% | [4]; [7] 8% | [5]; [7] -2% | [6]; [7] -2%

O=NN(CCCl)C(=O)Nc1cc(Cl)ccc1O
inactive: [1]; [7] -8% | [1]; [8] 57% | [2]; [7] -8% | [2]; [8] 30% | [2]; at 50.0 µM 36.1% | [3]; [7] -5% | [3]; [8] 46% | [4]; [7] -3% | [4]; [8] 13% | [4]; at 50.0 µM 8.45% | [5]; [7] -21% | [5]; [8] -16% | [5]; at 50.0 µM 37.1% | [6]; [7] 5%
active: [1]; at 50.0 µM 86.2% | [3]; at 50.0 µM 72.5% | [6]; [8] 81% | [6]; at 50.0 µM 90.1%

O/N=C\c1ccc(-c2ccccc2)cc1
inactive: [1]; [7] -17% | [2]; [7] -13% | [2]; [8] 64% | [2]; at 50.0 µM 47.6% | [3]; [7] -8% | [4]; [7] 17% | [4]; [8] 67% | [4]; at 50.0 µM 51.1% | [5]; [7] 2% | [6]; [7] 6% | [6]; at 50.0 µM 49.6%
active: [1]; [8] 87% | [1]; at 50.0 µM 74% | [3]; [8] 88% | [3]; at 50.0 µM 87% | [5]; [8] 83% | [5]; at 50.0 µM 77.7% | [6]; [8] 91%

Cc1cc[n+](C2CCC3(C)C(=CCC4C3CCC3(C)C(C(C)CCCC(C)C)CCC43)C2)cc1 (configuration not stated)
active: [1]; [7] 91% | [1]; [8] 97% | [1]; at 50.0 µM 95.8% | [2]; [8] 98% | [2]; at 50.0 µM 96% | [3]; [8] 98% | [3]; at 50.0 µM 98% | [4]; [8] 97% | [5]; [7] 75% | [5]; [8] 97% | [5]; at 50.0 µM 96.2% | [6]; [7] 71% | [6]; [8] 97% | [6]; at 50.0 µM 97.7%
inactive: [2]; [7] 16% | [3]; [7] 69% | [4]; [7] 26% | [4]; at 50.0 µM 64.3%

CC1=C(CO)C(=O)O[C@@H]([C@@H](C)[C@H]2CC[C@H]3[C@@H]4C[C@@H](O)C5=CC=CC(=O)[C@]5(C)[C@H]4CC[C@]23C)C1
active: [1]; at 50.0 µM 71.2% | [3]; at 50.0 µM 85.8% | [6]; at 50.0 µM 90.5%
inactive: [1]; [7] -2% | [1]; [8] 41% | [2]; [7] -24% | [2]; [8] 49% | [2]; at 50.0 µM 46% | [3]; [7] -1% | [3]; [8] -6% | [4]; [7] -1% | [4]; [8] 47% | [4]; at 50.0 µM 55.2% | [5]; [7] 0% | [5]; [8] 40% | [5]; at 50.0 µM 60.6% | [6]; [7] -22% | [6]; [8] 36%

OC(CCN1CCOCC1)C1c2ccccc2Cc2ccccc21 (configuration not stated)
inactive: [1]; [7] 6% | [2]; [7] 6% | [2]; [8] 29% | [2]; at 50.0 µM -1% | [3]; [7] 1% | [3]; at 50.0 µM 60% | [4]; [7] 1% | [4]; [8] 30% | [4]; at 50.0 µM -28.3% | [5]; [7] 0% | [5]; at 50.0 µM 46.6% | [6]; [7] 9% | [6]; at 50.0 µM 23.4%
active: [1]; [8] 74% | [1]; at 50.0 µM 77.2% | [3]; [8] 91% | [5]; [8] 76% | [6]; [8] 81%

O=C1C=CC(=NN=C(c2ccccc2)c2ccccc2)C=C1
inactive: [1]; [7] -27% | [1]; [8] -1% | [1]; at 50.0 µM 55% | [2]; [7] -16% | [2]; [8] -21% | [2]; at 50.0 µM 54.5% | [3]; [7] -21% | [3]; [8] -10% | [3]; at 50.0 µM 38.1% | [4]; [7] -27% | [4]; [8] -17% | [4]; at 50.0 µM 44% | [5]; [7] -14% | [5]; [8] -22% | [5]; at 50.0 µM 63.9% | [6]; [7] -38% | [6]; [8] -2% | [6]; at 50.0 µM 53%
